Source: PubChem BioAssay AID652105 (National Center for Advancing Translational Sciences (NCATS), 2013)
The whole screen tested about 330,000 compounds, of which about 4,100 (1.2%) were called active. Not shown: some 2% with an inconclusive outcome. The calls were made as follows: active = max response of -50% or lower; inconclusive = between -30% and -50%; inactive = -30% or higher. What follows is part of a selection rich in actives, with near analogues and random picks from the rest.

target: Phosphatidylinositol 5-phosphate 4-kinase type-2 alpha (Homo sapiens) (UniProt P48426); assay: qHTS for Inhibitors of phosphatidylinositol 5-phosphate 4-kinase (PI5P4K); conditions: PI5P4Kalpha enzyme, ADP-Glo luminescence, 60 min; stronger effect = lower value; also: value at the top dose of about 77 µM
Sequence (P48426 whole entry, looked up): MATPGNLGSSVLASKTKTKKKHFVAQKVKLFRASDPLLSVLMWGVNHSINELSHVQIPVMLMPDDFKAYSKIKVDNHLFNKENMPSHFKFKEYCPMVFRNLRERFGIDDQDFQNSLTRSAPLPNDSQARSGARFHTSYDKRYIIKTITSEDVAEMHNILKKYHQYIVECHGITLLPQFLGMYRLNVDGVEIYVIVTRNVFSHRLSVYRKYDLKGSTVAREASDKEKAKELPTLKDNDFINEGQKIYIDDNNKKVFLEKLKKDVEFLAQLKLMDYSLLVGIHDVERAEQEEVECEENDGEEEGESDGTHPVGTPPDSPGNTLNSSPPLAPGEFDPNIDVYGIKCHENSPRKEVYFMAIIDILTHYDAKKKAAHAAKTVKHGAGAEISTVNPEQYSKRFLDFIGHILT
Procedure, shortened: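 Enzyme plus substrate dispensed, test compounds pinned in, then ATP (5 microM final) added. After 60 min at RT, ADP-Glo reagent 1 for 45 min and reagent 2 for 30 min preceded luminescence imaging.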
% is scaled to controls: 0 for no effect and ±100 for the full control effect.

Max response, inactive:
C[C@@H]1CN([C@H](C)CO)S(=O)(=O)c2ccc(C#C[C@@H](C)O)cc2O[C@@H]1CN(C)Cc1ccc(-c2ccccc2)cc1 2.03%, Cc1noc(C)c1-c1ccc(C(=O)NCc2ccncc2)c2occc12 1.04%, Cc1cc(O)ccc1-c1cc(C(=O)NCc2cc(C(F)(F)F)cc(C(F)(F)F)c2)[nH]n1 -3.12%, Cc1ccc(-c2c[n+](=O)c3c(n2[O-])CCC3)cc1 3.26%, O=C(/C=C/c1ccc(F)cc1)NCCNC(=O)/C=C/c1ccc(F)cc1 3.31%, Cc1cc(=O)n2[nH]c(-c3cccc(Cl)c3)cc2n1 -3.84%, CCCCNC(=O)C[C@@H]1C[C@@]2(C(=O)OC)CC(C)(C)CC=C2N(Cc2ccco2)C1=O 4.39%, O=C(CSc1nnnn1C1CCCC1)N1CCCCC1 1.79%, O=C(/C=C/c1c(Cl)cccc1Cl)NCc1ccccc1 3.82%, Nn1c(SCC(=O)Nc2nccs2)nnc1-c1ccco1 -11.2%, CCCCCCN1CCN(C2CN(Cc3cn(CCCCCC)nn3)S(=O)(=O)C2)CC1 (stereo not drawn) -1.03%, Cc1ccccc1C1=NC(C(F)(F)F)(C(F)(F)F)c2c(n(-c3ccc(F)cc3)c(=O)[nH]c2=O)N1 -8.19%, c1ccc(-c2cc(-c3ccccc3)[nH]n2)cc1 -6.2%, COC(=O)c1ccc2nc(-c3ccccc3)c(Cc3ccc(OC)cc3C)n2c1 -3.87%, COc1ccc(CN2C[C@H]3CON(C)[C@H]3C[C@H]2c2ccc(-c3cccc(F)c3)cc2)cc1 18.3%, O=S1(=O)CC(N2CCN(Cc3ccccc3F)CC2)CN1Cc1cn(Cc2cccc(C(F)(F)F)c2)nn1 (stereo not drawn) 4.9%, Fc1ccccc1/C=N/n1c(-c2cccnc2)n[nH]c1=S 5.87%, N#C/C(=C(/O)COc1cccc2ccccc12)c1nc2ccccc2[nH]1 -15.3%, C=CCN1C=C2C(=O)C(C)(OC(=O)CCc3ccccc3)C(=O)C=C2C=C1c1ccc(C#N)cc1 (stereo not drawn) -25.6%, O=C1NC[C@H](CCCCN2C[C@H](Cc3ccc(O)cc3)N(CCc3ccccc3)C(=O)C2=O)N(CCc2ccccc2)C1=O -2.29%, N#Cc1c(-c2ccccc2)cc(-c2ccccc2)nc1SCC(=O)O -13.7%, CCSc1nc(C)c(CCOc2cccc(C)c2)c(=O)[nH]1 0.672%, CC(C)Oc1cc(F)ccc1-c1cc(C(=O)Nc2cccc(Cl)c2)[nH]n1 0.377%, CCCNC(=O)c1cc(C2CCCCN2C(=O)OC)on1 (stereo not drawn) -2.43%, CC(C)NC(=O)C1(C)CCCCN1Cc1cccc(C(F)(F)F)c1 (stereo not drawn) 22.3%, CCc1c(-c2ccc(F)cc2)ncn1Cc1cccc(-c2ccccc2)c1 -9.99%, O=C(N/N=C\c1cc(Br)c(Br)o1)C1COc2ccccc2O1 (stereo not drawn) 1.1%, O=C(COC(=O)c1cc(S(=O)(=O)N2CCCCC2)ccc1Cl)NCc1ccco1 -24.6%, CC1(C(=O)NCc2cccc3ccccc23)CCN1Cc1ccc(-c2ccccc2)o1 (stereo not drawn) 25.6%, CC1(C)Cc2c(C#N)c(SCc3nc4ccccc4[nH]3)nc(N3CCOCC3)c2CO1 2.17%, CCc1cccc(CC)c1N1C(=O)CC(Sc2ccccc2N)C1=O (stereo not drawn) 0.428%, CCOC(=O)C=Cc1ccc(C(=O)OCC)[nH]1 2.97%, O=C1/C(=C/c2ccc(F)cc2)SC(=S)N1CCCC(=O)N1CCCCC1CCO (stereo not drawn) 0.801%, COC(=O)C[C@H]1C=C[C@H](NC(=O)c2ccc(F)cc2)[C@@H](CO)O1 -0.944%, CC(=O)NCCc1nc2cc(NC(=O)c3ccccc3)ccc2n1C -3.2%, C=CCC[C@H](CCCCC)OC(=O)/C=C/[C@H](O)[C@@H](O)C[C@@H](O)CC=C 17.1%, COc1cccc(CNS(=O)(=O)c2ccc3c(c2)CC(C)N3C(C)=O)c1 (stereo not drawn) -2.98%, CC1(C(=O)NS(=O)(=O)c2cccc(F)c2)CCN1C(=O)Cc1ccc(Cl)cc1Cl (stereo not drawn) -3.09%, Cc1nn(C)cc1/C=C1\CCC/C(=C\c2cn(C)nc2C)C1=O -2.16%, CC1(Cc2ccccc2C#N)C(=O)Nc2ccc(-c3ccc4[nH]ccc4c3)cc21 (stereo not drawn) -19.1%, COc1ccc(C(O)C(O)(C(=O)OC(C)C)c2ccc(C)cc2)cc1 (stereo not drawn) -0.92%, Cc1ccccc1-c1csc(C(O)c2cccc(Cl)c2)n1 (stereo not drawn) 23.5%, Cc1nc(C(F)(F)F)ccc1C(=O)N1CCC1(C)C(=O)NS(=O)(=O)c1ccc(F)cc1F (stereo not drawn) -1.9%, COc1ccc(-c2ccc(CN3C(CC(C)C)C(=O)N(Cc4cn(CC5CCCCC5)nn4)CCS3(=O)=O)cc2)cn1 (stereo not drawn) -0.614%, CC(=O)c1c(C)[nH]c(C(=O)OCC(=O)Nc2sc3c(c2C#N)CCCC3)c1C -6.62%, CC(=O)c1cccc(-c2cnc3c(NC=O)cc(-c4cccc(C(=O)N(C)C)c4)cn23)c1 -9.37%, O=C(NC1CCCC1)C1c2ccccc2OCC(=O)N1Cc1ccccc1 (stereo not drawn) -0.138%, COCCNc1ncnc2c1ncn2[C@H]1CN(Cc2ccc(OC)cc2)C[C@@H](CO)O1 2.79%, O=C(Nc1cccc2ccccc12)c1[nH]c(-c2ccccc2)c2c1C(=O)N(C1CC1)C2=O -0.344%, COC(=O)C[C@H]1C=C[C@@H](NS(=O)(=O)c2ccc(C)cc2)[C@@H](CO)O1 0.772%, CCOc1ccc2[nH]c(C(=O)N/N=C/c3cccc(OC)c3OC)cc2c1 8.06%, O=C(c1ccccc1)N1CCN(c2cc(-c3ccccc3)nc3cc(-c4cccc(Cl)c4)nn23)CC1 6.72%, O=c1[nH]c(/C=C/c2cccc(Br)c2)nc2ccccc12 -0.363%, CCCc1c(-c2ccccc2F)ncn1Cc1ccccc1OC 4%, CCOc1ccc2nc(N(CCN(C)C)C(=O)c3ccc4ccccc4c3)sc2c1 -3.3%, CC(=O)c1nn(-c2ccccc2)c(=Nc2ccccc2)cc1C -0.302%, O=C(Cc1ccc([N+](=O)[O-])cc1)N/N=C/c1ccco1 -5.81%, O=C(Nc1ccc(OCCO)cc1)c1csc([C@H]2C[C@H](O)[C@@H](CO)O2)n1 -3.56%, O=C(CSc1nnc(SCc2ccc(Cl)cc2)s1)N/N=C/c1ccccc1Cl -9.79%, CC(=O)Nc1cc(-c2ccccc2F)cn2c(-c3cccc(C(F)(F)F)c3)cnc12 -3.13%

Max response, active:
C=CCn1c(=S)[nH]c2scc(-c3ccco3)c2c1=O -84.2%, Cc1cc2nc(-c3ccco3)c(Cc3cccc(F)c3)n2c(C)c1Br -66.2%, CC(=O)N1CC[n+]2c(-c3ccc([N+](=O)[O-])cc3)csc21 -61%, CN(C)C(=O)c1cccc(-c2cnc3c(NC=O)cc(-c4ccc(F)cc4)cn23)c1 -50.2%, O=C(c1cc(-c2ccco2)nc2ccccc12)N(Cc1nnc(-c2ccc(Cl)cc2)o1)C1CC1 -72.6%, C=C1c2c(Cl)ccc(O)c2C(O)=C2C(=O)[C@]3(O)C(O)=C(C(N)=O)C(=O)[C@@H](N(C)C)[C@@H]3[C@@H](O)C12 (stereo partly drawn) -76.5%, Cn1c(SCC(=O)Nc2ccc(Cl)cc2)nc(O)cc1=O -57.1%, Cc1cccc(C)c1NC(=O)C(c1cccc2ccccc12)n1c(=O)c(-c2ccco2)nc2ccccc21 (stereo not drawn) -75.2%, CC(=O)c1ccc(-c2cnc3c(NC=O)cc(-c4cccc(NS(C)(=O)=O)c4)cn23)cc1 -83.7%, C[N+](C)(CCCCCC[N+](C)(C)CCCN1C(=O)c2cccc3cccc(c23)C1=O)CCCN1C(=O)c2cccc3cccc(c23)C1=O -72.8%, O=c1ccc2c(-c3ccccc3S(=O)(=O)O)c3ccc(O)c(O)c3oc-2c1O -99.8%, S=c1[nH]nc(NCCc2ccccc2)s1 -73.1%, CC(C)N=C1CCCC1C(=S)SSC(=S)C1CCCC1=NC(C)C (stereo not drawn) -54.3%, C=CCC1=C/C(=C\c2c(N)n3nc(CC(=O)N4CCOCC4)sc3nc2=O)C=C(OC)C1=O -61.1%, Cc1ccc(Nc2nnc(SCC(=O)c3cc4ccccc4o3)s2)cc1C -55.9%, O=C(NN=Cc1ccc(N2CCOCC2)cc1)c1cc2ccccc2cc1O -58.2%, C=C(C)C(=O)O[C@H]1C/C(C)=C\C(=O)/C=C(\C)[C@H](O)[C@@H]2OC(=O)C(=C)[C@@H]21 -56.7%, COc1ccc(C2=NN(c3nc4ccccc4s3)C(=O)C2)cc1 -57.5%
